Laboratory results taken from the supplement of paper PMC11732987, “Enantioselective OTUD7B fragment discovery through chemoproteomics screening and high-throughput optimisation” (Communications Chemistry, 2025).

Assays:
Assay in all cases: log2 ratio of Biotin-Ahx-Ub-VS probe labelling (fragment/DMSO); higher = less target engagement (more negative = stronger competition), active = hit call of the paper (q ≤ 0.05, log2 ratio ≤ -1)
Conditions in all cases: compound concentration: 200 uM; treatment time: 3 h
USP9X = USP9X (UniProt Q93008)
How it was run: (§1)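 Labelled DUBs from HEK293T lysate were NeutrAvidin-enriched, digested with LysC and trypsin, and run by diaPASEF LC-MS/MS. Before that, each 495 µg sample in Tris/CHAPS/IGEPAL buffer with protease inhibitors was treated in triplicate with fragment at 200 µM or vehicle for 3 h, then with Biotin-Ahx-Ub-VS at 0.5 µM final for 1 h. Values are average log2 ratios of fragment over vehicle by unpaired t-test, based on global-median-normalised Spectronaut label-free quantities from proteins with ≥2 unique peptides.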

UniProt O00487 = target: UniProt O00487
How it was run: as §1

UniProt O00507 = target: UniProt O00507
How it was run: as §1

UniProt P51784 = target: UniProt P51784
How it was run: as §1

UniProt Q5T2D3 = target: T1, UniProt Q5T2D3
T1 sequence (whole entry): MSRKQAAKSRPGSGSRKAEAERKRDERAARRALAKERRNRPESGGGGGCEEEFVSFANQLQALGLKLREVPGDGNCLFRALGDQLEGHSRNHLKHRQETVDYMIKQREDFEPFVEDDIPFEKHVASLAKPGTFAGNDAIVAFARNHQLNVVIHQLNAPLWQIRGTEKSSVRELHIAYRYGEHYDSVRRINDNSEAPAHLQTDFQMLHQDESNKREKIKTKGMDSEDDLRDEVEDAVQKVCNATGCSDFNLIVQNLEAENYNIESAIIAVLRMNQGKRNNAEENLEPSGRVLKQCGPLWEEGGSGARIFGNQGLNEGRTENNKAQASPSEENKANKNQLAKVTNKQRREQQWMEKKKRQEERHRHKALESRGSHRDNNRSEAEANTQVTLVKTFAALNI
How it was run: as §1

UniProt Q8TE49 = target: T2, UniProt Q8TE49
T2 sequence (whole entry): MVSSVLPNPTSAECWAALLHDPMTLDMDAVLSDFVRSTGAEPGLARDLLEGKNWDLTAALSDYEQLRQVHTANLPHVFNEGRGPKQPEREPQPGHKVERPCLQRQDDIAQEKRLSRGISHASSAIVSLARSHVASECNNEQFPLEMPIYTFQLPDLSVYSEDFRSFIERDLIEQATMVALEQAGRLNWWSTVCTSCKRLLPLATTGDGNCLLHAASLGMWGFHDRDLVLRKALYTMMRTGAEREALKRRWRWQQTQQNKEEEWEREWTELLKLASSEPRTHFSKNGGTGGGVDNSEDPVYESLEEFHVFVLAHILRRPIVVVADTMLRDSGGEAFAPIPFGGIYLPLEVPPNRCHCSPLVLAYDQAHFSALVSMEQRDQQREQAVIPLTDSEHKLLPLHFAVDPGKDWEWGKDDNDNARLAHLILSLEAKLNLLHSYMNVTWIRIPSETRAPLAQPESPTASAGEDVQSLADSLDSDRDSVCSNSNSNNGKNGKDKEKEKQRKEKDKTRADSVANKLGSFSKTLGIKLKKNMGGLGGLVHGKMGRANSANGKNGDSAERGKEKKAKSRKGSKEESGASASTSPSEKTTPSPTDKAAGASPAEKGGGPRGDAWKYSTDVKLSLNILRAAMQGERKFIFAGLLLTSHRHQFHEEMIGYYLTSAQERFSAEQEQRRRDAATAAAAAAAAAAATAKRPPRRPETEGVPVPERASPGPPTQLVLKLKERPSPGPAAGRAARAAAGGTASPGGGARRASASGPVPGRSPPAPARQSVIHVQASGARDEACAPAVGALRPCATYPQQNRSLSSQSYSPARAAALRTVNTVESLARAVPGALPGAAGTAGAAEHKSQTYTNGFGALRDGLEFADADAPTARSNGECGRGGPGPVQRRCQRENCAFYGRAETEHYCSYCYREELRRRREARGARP
How it was run: as §1

UniProt Q9P2H5 = target: T3, UniProt Q9P2H5
T3 sequence (whole entry): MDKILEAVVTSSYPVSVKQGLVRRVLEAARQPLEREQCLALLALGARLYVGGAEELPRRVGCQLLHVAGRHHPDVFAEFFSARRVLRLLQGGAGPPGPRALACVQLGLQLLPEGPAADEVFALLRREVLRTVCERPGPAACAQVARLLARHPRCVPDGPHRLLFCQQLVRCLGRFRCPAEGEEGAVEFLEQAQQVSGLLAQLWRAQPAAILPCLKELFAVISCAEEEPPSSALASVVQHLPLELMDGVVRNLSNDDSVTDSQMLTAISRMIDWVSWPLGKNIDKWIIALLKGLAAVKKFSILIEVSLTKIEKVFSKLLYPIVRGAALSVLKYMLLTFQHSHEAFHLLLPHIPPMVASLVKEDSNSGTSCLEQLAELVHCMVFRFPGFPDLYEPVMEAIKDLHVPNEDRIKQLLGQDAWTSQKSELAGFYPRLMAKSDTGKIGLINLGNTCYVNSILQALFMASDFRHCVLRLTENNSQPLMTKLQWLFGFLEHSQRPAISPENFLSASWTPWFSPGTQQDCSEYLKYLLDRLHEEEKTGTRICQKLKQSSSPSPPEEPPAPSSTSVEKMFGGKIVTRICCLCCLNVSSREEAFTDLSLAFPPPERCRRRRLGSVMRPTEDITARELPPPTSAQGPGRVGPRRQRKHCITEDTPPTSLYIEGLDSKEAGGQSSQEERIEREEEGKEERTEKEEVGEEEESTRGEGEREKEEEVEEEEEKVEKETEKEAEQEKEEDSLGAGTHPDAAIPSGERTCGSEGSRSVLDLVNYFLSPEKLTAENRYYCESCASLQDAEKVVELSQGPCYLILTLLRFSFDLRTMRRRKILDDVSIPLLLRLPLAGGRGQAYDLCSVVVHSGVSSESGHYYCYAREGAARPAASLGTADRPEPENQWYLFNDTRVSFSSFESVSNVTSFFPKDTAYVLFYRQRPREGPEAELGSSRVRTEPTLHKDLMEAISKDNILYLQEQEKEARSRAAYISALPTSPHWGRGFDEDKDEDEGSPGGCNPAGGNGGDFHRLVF
How it was run: as §1

UniProt Q9UGI0 = target: T4, UniProt Q9UGI0
T4 sequence (whole entry): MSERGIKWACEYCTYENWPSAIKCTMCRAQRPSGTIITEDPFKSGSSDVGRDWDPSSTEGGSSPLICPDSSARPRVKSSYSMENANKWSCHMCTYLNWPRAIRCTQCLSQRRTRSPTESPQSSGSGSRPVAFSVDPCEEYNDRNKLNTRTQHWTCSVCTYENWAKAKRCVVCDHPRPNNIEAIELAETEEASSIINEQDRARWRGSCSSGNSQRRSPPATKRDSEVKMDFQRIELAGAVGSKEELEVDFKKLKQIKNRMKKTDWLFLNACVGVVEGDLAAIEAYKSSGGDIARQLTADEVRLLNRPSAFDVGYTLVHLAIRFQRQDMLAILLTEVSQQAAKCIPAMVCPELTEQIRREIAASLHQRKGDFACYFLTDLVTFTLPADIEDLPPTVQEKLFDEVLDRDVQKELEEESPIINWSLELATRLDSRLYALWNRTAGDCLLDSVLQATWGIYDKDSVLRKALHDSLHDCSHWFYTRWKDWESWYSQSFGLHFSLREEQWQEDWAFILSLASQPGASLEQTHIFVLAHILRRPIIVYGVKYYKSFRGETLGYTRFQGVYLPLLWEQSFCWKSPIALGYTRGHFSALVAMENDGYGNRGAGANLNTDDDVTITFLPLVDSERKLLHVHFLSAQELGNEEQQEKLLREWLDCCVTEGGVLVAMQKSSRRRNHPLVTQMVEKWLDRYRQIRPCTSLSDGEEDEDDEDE
How it was run: as §1

YOD1 = target: T5, YOD1 (UniProt Q5VVQ6)
T5 sequence (whole entry): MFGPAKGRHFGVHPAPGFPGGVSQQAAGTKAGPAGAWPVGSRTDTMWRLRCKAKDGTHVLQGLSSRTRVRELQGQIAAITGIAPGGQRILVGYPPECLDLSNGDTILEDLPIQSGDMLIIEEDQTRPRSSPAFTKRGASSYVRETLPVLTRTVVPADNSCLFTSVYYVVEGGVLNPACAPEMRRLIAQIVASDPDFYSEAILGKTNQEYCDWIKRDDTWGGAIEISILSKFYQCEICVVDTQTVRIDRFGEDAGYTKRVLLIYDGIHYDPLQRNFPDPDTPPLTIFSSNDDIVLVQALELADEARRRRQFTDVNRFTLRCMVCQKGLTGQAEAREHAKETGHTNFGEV
How it was run: as §1

Measured: log2 ratio of Biotin-Ahx-Ub-VS probe labelling

Sequence of UniProt O00507 (O00507 whole entry): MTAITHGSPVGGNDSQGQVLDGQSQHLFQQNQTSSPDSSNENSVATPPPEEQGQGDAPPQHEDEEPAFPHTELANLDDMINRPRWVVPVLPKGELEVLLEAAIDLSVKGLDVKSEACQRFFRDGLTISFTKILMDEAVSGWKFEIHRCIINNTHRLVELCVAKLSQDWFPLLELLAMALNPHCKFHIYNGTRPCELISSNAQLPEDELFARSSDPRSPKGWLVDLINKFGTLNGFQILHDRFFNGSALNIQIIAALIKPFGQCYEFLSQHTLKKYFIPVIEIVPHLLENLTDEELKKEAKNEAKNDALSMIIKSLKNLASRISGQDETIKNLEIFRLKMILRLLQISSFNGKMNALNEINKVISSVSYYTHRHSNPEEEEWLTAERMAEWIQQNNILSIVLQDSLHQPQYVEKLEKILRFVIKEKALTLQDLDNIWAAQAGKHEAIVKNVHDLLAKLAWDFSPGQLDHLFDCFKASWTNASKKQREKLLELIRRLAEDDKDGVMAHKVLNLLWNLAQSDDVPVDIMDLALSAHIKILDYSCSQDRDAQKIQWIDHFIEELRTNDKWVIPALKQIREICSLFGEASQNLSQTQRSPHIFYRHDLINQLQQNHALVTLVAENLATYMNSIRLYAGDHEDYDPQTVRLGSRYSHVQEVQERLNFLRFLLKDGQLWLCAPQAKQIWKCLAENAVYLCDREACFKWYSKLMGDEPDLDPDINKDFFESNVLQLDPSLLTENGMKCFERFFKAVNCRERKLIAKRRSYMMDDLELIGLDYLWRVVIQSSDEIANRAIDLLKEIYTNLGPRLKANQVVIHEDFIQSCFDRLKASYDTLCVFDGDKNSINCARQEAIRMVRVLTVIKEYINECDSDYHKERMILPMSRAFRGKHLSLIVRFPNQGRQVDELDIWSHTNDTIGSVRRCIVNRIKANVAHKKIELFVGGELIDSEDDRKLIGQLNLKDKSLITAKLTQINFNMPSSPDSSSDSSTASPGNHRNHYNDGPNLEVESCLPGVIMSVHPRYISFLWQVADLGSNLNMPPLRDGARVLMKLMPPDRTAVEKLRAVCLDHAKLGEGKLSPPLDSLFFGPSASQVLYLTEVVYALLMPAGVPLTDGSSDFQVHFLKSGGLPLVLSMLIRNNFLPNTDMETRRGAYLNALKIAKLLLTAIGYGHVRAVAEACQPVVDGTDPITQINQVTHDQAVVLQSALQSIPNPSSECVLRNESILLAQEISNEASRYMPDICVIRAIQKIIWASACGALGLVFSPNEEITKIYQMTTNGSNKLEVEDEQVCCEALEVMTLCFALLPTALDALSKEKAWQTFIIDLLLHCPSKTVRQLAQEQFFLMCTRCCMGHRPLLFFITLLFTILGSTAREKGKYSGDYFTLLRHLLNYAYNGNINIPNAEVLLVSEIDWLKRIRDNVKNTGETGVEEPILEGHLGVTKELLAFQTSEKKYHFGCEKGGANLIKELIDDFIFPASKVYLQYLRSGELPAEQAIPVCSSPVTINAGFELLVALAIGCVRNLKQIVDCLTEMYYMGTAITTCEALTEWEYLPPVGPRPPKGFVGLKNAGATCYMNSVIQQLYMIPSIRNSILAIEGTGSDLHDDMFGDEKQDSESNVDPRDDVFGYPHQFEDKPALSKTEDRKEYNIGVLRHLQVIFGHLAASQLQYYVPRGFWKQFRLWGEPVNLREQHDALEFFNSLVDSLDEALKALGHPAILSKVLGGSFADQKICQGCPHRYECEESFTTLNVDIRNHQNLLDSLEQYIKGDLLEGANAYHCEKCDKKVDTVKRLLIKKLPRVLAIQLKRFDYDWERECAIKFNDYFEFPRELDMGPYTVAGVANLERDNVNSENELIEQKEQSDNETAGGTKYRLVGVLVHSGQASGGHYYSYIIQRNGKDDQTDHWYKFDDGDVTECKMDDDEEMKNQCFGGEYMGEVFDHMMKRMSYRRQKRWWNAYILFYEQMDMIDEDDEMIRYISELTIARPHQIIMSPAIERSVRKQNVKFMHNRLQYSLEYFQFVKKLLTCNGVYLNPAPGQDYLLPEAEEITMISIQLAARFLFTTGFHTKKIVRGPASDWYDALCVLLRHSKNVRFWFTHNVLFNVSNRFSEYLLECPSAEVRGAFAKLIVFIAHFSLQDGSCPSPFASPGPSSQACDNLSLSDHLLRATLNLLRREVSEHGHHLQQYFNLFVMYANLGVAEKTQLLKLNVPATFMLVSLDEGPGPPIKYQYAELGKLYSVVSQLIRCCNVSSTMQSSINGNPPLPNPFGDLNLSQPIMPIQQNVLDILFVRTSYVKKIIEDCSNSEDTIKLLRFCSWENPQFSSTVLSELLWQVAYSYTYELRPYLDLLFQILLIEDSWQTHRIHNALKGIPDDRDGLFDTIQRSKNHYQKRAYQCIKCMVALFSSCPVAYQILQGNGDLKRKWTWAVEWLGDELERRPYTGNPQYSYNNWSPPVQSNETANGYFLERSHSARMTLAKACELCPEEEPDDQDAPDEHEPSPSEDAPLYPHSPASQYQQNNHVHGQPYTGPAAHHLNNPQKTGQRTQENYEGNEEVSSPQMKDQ
Sequence of UniProt O00487 (O00487 whole entry): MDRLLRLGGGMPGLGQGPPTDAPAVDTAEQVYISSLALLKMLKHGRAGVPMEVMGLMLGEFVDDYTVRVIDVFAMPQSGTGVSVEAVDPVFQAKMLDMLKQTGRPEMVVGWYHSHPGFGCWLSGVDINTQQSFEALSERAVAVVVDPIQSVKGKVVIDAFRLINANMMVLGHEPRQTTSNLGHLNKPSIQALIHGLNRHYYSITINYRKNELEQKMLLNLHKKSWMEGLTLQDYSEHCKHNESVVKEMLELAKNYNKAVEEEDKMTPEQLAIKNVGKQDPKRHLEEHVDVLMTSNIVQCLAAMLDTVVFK
Sequence of UniProt P51784 (P51784 whole entry): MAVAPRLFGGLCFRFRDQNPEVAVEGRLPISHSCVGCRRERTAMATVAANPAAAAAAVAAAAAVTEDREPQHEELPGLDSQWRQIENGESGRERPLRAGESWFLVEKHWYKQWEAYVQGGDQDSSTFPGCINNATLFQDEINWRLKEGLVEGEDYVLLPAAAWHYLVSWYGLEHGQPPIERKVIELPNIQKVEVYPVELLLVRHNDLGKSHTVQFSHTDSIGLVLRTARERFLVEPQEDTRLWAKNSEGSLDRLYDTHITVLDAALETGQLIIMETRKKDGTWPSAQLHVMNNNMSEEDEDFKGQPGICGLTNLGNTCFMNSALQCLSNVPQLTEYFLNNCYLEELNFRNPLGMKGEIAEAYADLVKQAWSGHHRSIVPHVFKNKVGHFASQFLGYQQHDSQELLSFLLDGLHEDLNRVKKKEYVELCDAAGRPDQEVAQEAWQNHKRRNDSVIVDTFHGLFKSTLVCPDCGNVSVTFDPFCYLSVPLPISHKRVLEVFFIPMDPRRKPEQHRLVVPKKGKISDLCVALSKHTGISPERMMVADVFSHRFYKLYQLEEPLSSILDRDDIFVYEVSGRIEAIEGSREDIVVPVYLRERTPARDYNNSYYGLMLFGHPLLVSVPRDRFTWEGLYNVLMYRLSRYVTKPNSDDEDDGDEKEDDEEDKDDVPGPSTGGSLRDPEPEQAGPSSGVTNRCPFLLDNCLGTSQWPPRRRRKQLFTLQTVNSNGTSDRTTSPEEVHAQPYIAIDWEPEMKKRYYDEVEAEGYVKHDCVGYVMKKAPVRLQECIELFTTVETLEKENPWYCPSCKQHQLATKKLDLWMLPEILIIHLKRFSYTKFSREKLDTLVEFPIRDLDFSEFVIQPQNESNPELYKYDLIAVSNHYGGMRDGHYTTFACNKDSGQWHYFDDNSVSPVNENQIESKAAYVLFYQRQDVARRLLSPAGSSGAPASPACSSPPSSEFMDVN

O=C(CCl)N1CCOC(CCc2ccccc2)C1 (centres undefined)
inactive: USP9X -0.43 | UniProt O00487 -0.235 | UniProt O00507 -0.798 | UniProt P51784 -0.097 | UniProt Q5T2D3 -0.306 | UniProt Q8TE49 -0.84 | UniProt Q9P2H5 -0.236 | UniProt Q9UGI0 -0.876 | YOD1 -0.418
